# This is a sample that favours compounds with a hit; in the whole collection about 3.6% have one here.
# S16 F2sN tox: cytotoxicity in S16 Pmp22-F2sN Schwann cells; S16 Pmp22-F2sN Schwann cells viability, CellTiter-Glo, 24 h; Potency, µM (top dose mostly 57.5 µM), without a hit: top-dose activity change, negative = cytotoxicity, usual class: cytotoxic; 43,000 compounds, 0.48% hits; AID 1508642; further: on the % scale 0 is the no-effect control and ±100 the full control effect; nearly all actives have a fitted effect of over 65% in size
#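 Viability was measured by CellTiter-Glo luminescence (15 min, room temperature). This followed 24 h at 37 °C of compound exposure (23 nL pin transfer) in S16 Pmp22-F2sN Schwann cells, 500-1,000 per well.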
# HTT-AS act: HTT-AS promoter activation; HEK293 HTT-AS promoter firefly luciferase reporter, 24 h; response scale: percent change from vehicle, -100% = no light; Potency, µM (series often up to 57.5 µM), for the others: top-dose activity change, positive = activation, usual class: activators; 48,000 compounds, 0.24% hits; AID 1508624; further: nearly all actives have a fitted effect of over 55% in size
#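 Firefly luciferase readout (Dual-Glo, 10 min RT) after 24 h, 37 °C compound exposure (final up to 57.5 uM) of HEK293 reporter cells cultured 24 h beforehand; PTC124 at 50 uM final as control inhibitor; activity scaled vehicle 0%, zero RLU -100%.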
# HTT prom inh: HTT promoter inhibition. HEK293 HTT promoter firefly luciferase reporter, 24 h. Potency, µM (titrated, usually from 57.5 µM), inactives show top-dose activity change, negative = inhibition, usual class: inhibitors. AID 1508623. 48,000 compounds, 0.93% hits; further: nearly all actives have a fitted effect of over 50% in size
#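 HEK293 luciferase promoter-reporter cells (2,500/well) plated 24 h, then compounds added at up to 57.5 uM final for 24 h at 37 °C. Firefly luminescence by Dual-Glo, normalized to vehicle (0%) and zero RLU (-100%).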
# PMP22 txn: PMP22 gene transcription modulation | S16 Pmp22-F2sN Schwann cells (luciferase reporters placed in the Pmp22 gene), FLuc/NLuc coincidence luminescence, 24 h | Potency, µM (series often up to 57.5 µM), inactives show at the top dose activity change, negative = inhibition, usual class: inhibitors | 43,000 compounds, 2% hits | AID 1508649; active means clear falling dose curves in both reporters; inconclusive means both reporters move, but less clearly or upward; inactive means either reporter flat; the % is the NLuc reporter signal; further: on the % scale 0 is the no-effect control and ±100 the full control effect
#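 S16(c9) Schwann cells with FLuc/NLuc coincidence reporter in the Pmp22 3' UTR; compounds pin-transferred, 24 h at 37C. Dual-luciferase read: FLuc first, then NLuc after Stop&Glo, each 10 min at room temperature.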
# SKOV3 invasion: ovarian cancer metastasis inhibition, 3D TME model; SKOV3ip1-GFP adhesion/invasion on 3D omental model, fluorescence; Potency, µM (highest dose often 45.8 µM), inactives show at the top dose activity change, negative = inhibition, usual class: inhibitors; 46,000 compounds, 0.1% hits;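 further: plate controls were DMSO wells for no effect and tomatine positive control wells for full effect; nearly all actives have a fitted effect of over 65% in size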
#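 Adhesion/invasion was scored as fixed GFP-labeled SKOV3ip1 cell counts (488/509 nm), normalized to DMSO and tomatine controls. Cancer cells in serum-free medium, with four compound doses (0.36-46 umol/L), sat 2 hr at RT then 16 hr at 37 C on a 48 hr fibroblast/mesothelial/ECM culture.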
# mTORC1 inh: reduces mTORC1 signaling in Tsc2 and p53 null MEF cells; Tsc2-/- p53-/- MEF, phospho-rpS6 immunofluorescence/PI, 24 h; Potency, µM (series often up to 38.3 µM), without a hit: at the top dose activity change, negative = inhibition, usual class: inhibitors; 44,000 compounds, 0.78% hits; AID 493208;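 further: plate controls were DMSO for no effect and rapamycin for full effect; nearly all actives have a fitted effect of over 50% in size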
#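 Tsc2-/-, p53-/- MEFs (empty-vector stable line) in DMEM + 10% FBS were treated with compounds 24 h at 37 degree Celsius, fixed, and immunostained for phospho-rpS6 (Alexa-488) with propidium iodide counterstain. Laser-scanning cytometry gave % positive cells, normalized against 7.5 nM rapamycin and DMSO.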
# Numbers without * were called inactive; i = inactive; ? = inconclusive; nt = no result given; ! = not active in a repeat; [ ] = another dose, or the depositor's remark. Unless noted, the call rests on the fitted dose curve; in most records, active means well fitted curve in the direction sought with a large enough effect; inconclusive means small, poorly fitted or top-dose-only effect, or another doubt; inactive means no such curve, though single readings can be large; an effect the other way counts as inactive or inconclusive. Potency means the concentration at half of the fitted maximal effect.
SMILES,S16 F2sN tox,HTT-AS act,HTT prom inh,PMP22 txn,SKOV3 invasion,mTORC1 inh
CCOC(=O)C(CC)Sc1ncnc2sc3c(c12)CCCC3 (configuration not stated),2%,-29%,-20%,?,-10%,-16%
COc1ccc(CNc2oc(-c3ccc(COc4ccc(Cl)cc4)o3)nc2C#N)cc1,4%,-60%,22µM*,-24%,1%,0%
CCCCNc1oc(-c2ccc(COc3ccccc3C)o2)nc1C#N,-22%,-18%,?,-12%,-48%,?
Cc1ccc(-c2nc3ccccc3[nH]2)cc1NC(=O)COc1ccc(Cl)cc1Cl,?,-14%,?,0%,-10%,-1%
COc1ccc(S(=O)(=O)NCC(c2ccco2)S(=O)(=O)c2cccs2)cc1C (configuration not stated),22µM*,-14%,?,?,-2%,-1%
O=C(O)[C@@H](c1ccc(OCc2ccc3ccccc3n2)cc1)C1CCCC1,nt,14%,6%,nt,-2%,nt
C=CCn1c(=O)c2cnc(Nc3ccc(N4CCN(C)CC4)cc3)nc2n1-c1cccc(C(C)(C)O)n1,nt,-38%,?,nt,5%,nt
O=C1C2=C(Nc3ccccc3SC2c2ccc(Cl)c(Cl)c2)c2ccccc21 (configuration not stated),?,-63%,?,?,-25%,-8%
Cc1ccccc1OCC(O)Cn1c(=N)n(CCN2CCCCC2)c2ccccc21 (configuration not stated),?,-29%,?,?,?,10µM*
COc1ccc(S(=O)(=O)NCC(c2ccco2)S(=O)(=O)c2cccs2)cc1F (configuration not stated),13µM*,-16%,?,15µM*,7%,-5%
Oc1ccc(NCc2ccccc2OCc2ccccc2Cl)cc1,20µM*,-11%,-18%,7µM*,-5%,-28%
CN1C(=O)c2ccccc2Sc2ccc(NC(=O)N3CCN(c4ccc(F)cc4)CC3)cc21,-28%,-77%,28µM*,?,-11%,-24%
COc1ccc(C2CC(=O)c3c([nH]c(C(=O)OC4CCC(C)CC4)c3C)C2)cc1OC (configuration not stated),-1%,-22%,-20%,5%,2%,0%
COc1ccccc1CNC(=O)c1ccc2nc(N3CCCCC3)sc2c1,4%,-28%,?,1%,i,1%
c1cc(OCCN2CCCCC2)cc(-c2n[nH]c3ccc(-c4ncn[nH]4)cc23)c1,nt,-21%,-25%,nt,30%,nt
Cc1ccc(S(=O)(=O)Nc2nc3ccccc3nc2Nc2ccc3nsnc3c2)cc1,nt,-27%[25.1 µM],-22%[25.2 µM],nt,-10%[23.2 µM],nt
CCc1ccc(NC(=O)c2sc3nc(C)c(Cl)c(C)c3c2N)cc1,-3%,2.5µM*,70%,?,39%,-1%
Cc1ccccc1OCc1ccc(-c2nc(C#N)c(NCCCN(C)C)o2)o1,?,-10%,-8%,?,-1%,5.8µM*
Cc1cccc(N2CCN(C(=O)c3ccc4nc(N5CCC(C)CC5)sc4c3)CC2)c1C,?,-75%,2.5µM*,?,2%,-7%
CC(=O)c1ccc(NC(=O)CSc2nccn2Cc2ccco2)cc1,5%,3.2µM*,36%,?,i,-1%
O=C1NC(=O)C(=Cc2ccc(-c3ccc(F)cc3)o2)S1,nt,-14%,-18%,nt,-18%,nt
Cc1ccc(CNC(=O)Cn2c(=O)n(Cc3ccc(F)cc3)c(=O)c3sc4ccccc4c32)cc1,2%,-1%,-12%,-32%,i,-20%
COc1ccc(CCNC(=O)c2nc(SCc3ccccc3F)ncc2Cl)cc1OC,-4%,-48%,18µM*,?,i,-26%
COc1cc(C)c(Sc2cnc(NC(=O)c3ccc(CNC(C)C(C)(C)C)cc3)s2)cc1C(=O)N1CCN(C(C)=O)CC1 (configuration not stated),nt,-9%,-23%,nt,19%,nt
O=C(Nc1ccc(C(F)(F)F)cc1)c1cc(S(=O)(=O)NC2CCCCCC2)ccc1F,?,-75%,28µM*,?,?,?
SMILES,S16 F2sN tox,HTT-AS act,HTT prom inh,PMP22 txn,SKOV3 invasion,mTORC1 inh
COc1cc(NC(=O)CCc2c(C)nc3cc(-c4ccccc4)nn3c2C)cc(OC)c1OC,10%,-69%,4µM*,?,i,-8%
CCCCN(C)C(=O)C1CCCN(c2ncnc3onc(C)c23)C1 (configuration not stated),-24%,-45%,1.8µM*,?,1%,-8%
COc1ccc(C(=O)NC(c2ccccc2Cl)c2cc(Cl)c3cccnc3c2O)cc1 (configuration not stated),3.2µM*,-41%,8.9µM*,?,-29%,?
CCOC(=O)N[C@@H]1CC[C@@H]2[C@@H](C1)C[C@H]1C(=O)O[C@H](C)[C@H]1[C@@H]2C=Cc1ccc(-c2cccc(F)c2)cn1,nt,-25%,?,nt,1%,nt
CCOC(=O)c1c(C)oc2nc(C)nc(NCCc3ccc(Cl)cc3)c12,14%,-19%,-5%,-35%,10%,?
Cc1cc(C)cc(NC(=O)c2ccc3c(c2)nnn3C2CCCC2)c1,11µM*,-25%,?,?,4%,-23%
CCCc1ccc(C2Sc3ccccc3NC3=C2C(=O)c2ccccc23)cc1 (configuration not stated),?,-53%,32µM*,?,?,?
O=C(Nc1cccc(C(F)(F)F)c1)c1cnn(-c2cccc(F)c2)c1C1CCNCC1,-26%,-13%,-3%,-7%,i,18µM*
Cc1cccc(NC(=O)CCCn2c(C)c3cnn(-c4ccccc4)c(=O)c3c2C)c1C,-4%,-15%,-17%,-22%,i,1%
CCCCN(CCCNC(=O)c1cc(Nc2cccc(SC)c2)nc2ccccc12)Cc1ccccc1,?,-66%,?,?,?,16µM*
CCC(=O)N1CCc2cc(Br)cc(S(=O)(=O)N3CCCC(C(=O)NCc4ccc(OC)cc4)C3)c21 (configuration not stated),21%,-22%,-11%,?,i,-20%
COc1ccccc1N1CCN(C(=O)CSc2nc(-c3ccc(C(C)C)cc3)no2)CC1,0%,-19%,?,?,-1%,0%
CCCCOC(=O)c1ccc(NC(=O)c2sc3nc(C)cc(C)c3c2N)cc1,10%,-54%,?,2%,?,10µM*
Cc1ccc(Cl)cc1NC(=O)c1oc2ccc(S(=O)(=O)N3CCCCC3)cc2c1C,-1%,1%,-16%,-9%,9%,-10%

# Screens: PubChem BioAssay, National Center for Advancing Translational Sciences (NCATS)
